# Laboratory results reported in PubChem BioAssay (NCATS).
# Several values for one entry are separate records, joined by “and”; a condition that tells them apart may be missing. Equal values may be shown once. Results filed as inconclusive are left out. A number with no mark means an inactive call. Activity calls are given as the source filed them. The call rests on the fitted dose curve; in most records, active means well fitted curve in the direction sought with a large enough effect; inconclusive means small, poorly fitted or top-dose-only effect, or another doubt; inactive means no such curve, though single readings can be large or run the other way.
# Assay: qHTS Assay for Identifying Gametocytocidal Compounds (AID 743244);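 on max response: actives lower the fluorescent signal which means gametocytes are killed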
# Conditions: P. falciparum 3D7 stage III-V gametocytes, alamarBlue, 72 h; max response: active compounds read low
# Outline: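 A resazurin-based viability read-out was applied to mature P. falciparum gametocytes: 72 h compound treatment, then 24 h dye incubation, with falling fluorescence signalling gametocytocidal effect.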
# On the % scale 0 is the no-effect control and ±100 the full control effect; potency means the concentration at half of the fitted maximal effect.
Structure (SMILES),max response,Potency
O=C1NCN(c2ccccc2)C12CCN(CCCOc1ccc(F)cc1)CC2,0.637%,
CCCC(C)C1(CC)C(=O)N=C(S)NC1=O (stereo not drawn),6.11%,
CCN(Cc1ccc(Cl)nc1)/C(=C/[N+](=O)[O-])NC,8.58%,
O=C(O)Cc1ccccc1,-12.8%,
Clc1ccc(CSC(Cn2ccnc2)c2ccc(Cl)cc2Cl)cc1 (stereo not drawn),,3.98 µM (active)
Nc1ccc(N)cc1,-1.22%,
COc1cc(CC(C)N)c(OC)cc1Br (stereo not drawn),-17.7% and 14.6%,
OC(O)C(Cl)(Cl)Cl,-5.08%,
O=C1CC2(CCCC2)CC(=O)N1CCCCN1CCN(c2ncccn2)CC1,13.6%,
Cc1c(C)c2c(c(C)c1OC(=O)CCC(=O)OCCO)CC[C@@](C)(CCC[C@H](C)CCC[C@H](C)CCCC(C)C)O2,-0.873%,
CC(C(O)c1ccccc1)N(C)CCOC(c1ccccc1)c1ccccc1 (stereo not drawn),,5.01 µM (active)
CC[C@H]1C[C@H]2[C@@H]3CCC4=CC(=O)CC[C@@H]4[C@H]3CC[C@]2(C)[C@H]1O,-17.8%,
COc1ccc2c(C(=O)c3ccc(Cl)cc3)c(C)n(CC(=O)O)c2c1,36.2%,
CCN(CC)Cc1nccn1-c1ccc([N+](=O)[O-])cc1C(=O)c1ccccc1Cl,,16.6 µM (active)
Cc1nnc2n1-c1sc(CCc3ccc(CC(C)C)cc3)cc1C(c1ccccc1Cl)=NC2C (stereo not drawn),-7.02%,
CC[C@H]1C[C@@H]2C[C@H]3c4[nH]c5ccc(OC)cc5c4CCN(C2)[C@@H]13,5.97%,
CCOC(=O)NC(C)(C)Cc1ccc(Cl)cc1,-1.19%,
CN(C)C(=S)SC(=S)N(C)C,,0.794 µM (active)
